Source: PubChem BioAssay
Calls of active or inactive are those of the source.

Experiments:
[1] = system: Wnt5a (protein binding on small-molecule microarray); experiment: small molecules binding Wnt5a protein – biophysical, small-molecule microarray, 635/667 nm fluorescence, primary screen (AID 1142); conditions: 635 nm fluorescence, higher = more signal;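 note: fluorescence read at 667 nm with signal to noise per printed feature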
[2] = ATP-based viability of Huh7 replicon cells – cell-based, CellTiter-Glo luminescence, basal, 48 h, cytotoxicity control for HCV replication inhibitor project, primary screen (AID 1143); conditions: higher = more signal, called active from +8 up or from −8 down;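 note: Huh7 hepatoma cells carrying a hepatitis C replication reporter with no stimulus; test concentration not given here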
[3] = basal CRE-LacZ reporter activity in PC12 – cell-based, unstimulated, primary screen (AID 1145); conditions: no forskolin, luminescence, 4.5 h, higher = more signal, called active from +8 up or from −8 down
[4] = forskolin-driven CRE-LacZ activity in PC12 – cell-based, CRE-LacZ reporter, forskolin-stimulated, primary screen (AID 1146); conditions: luminescence, 4.5 h, higher = more signal, called active from +8 up or from −8 down;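 note: PC12 cells with 6xCRE LacZ reporter stimulated by forskolin 10 µM; beta-galactosidase reporter signal reflecting CREB driven transcription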
[5] = molecular target: Streptavidin (Streptomyces avidinii) (UniProt P22629); experiment: compounds binding control protein streptavidin – biophysical, small-molecule microarray, 635/667 nm fluorescence, artefact control for SMM compound annotation, primary screen (AID 1147); conditions: higher = more signal;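 note: signal reflects streptavidin binding to arrayed compounds as a control protein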
[6] = probe aInhba binding on compound microarray – biochemical, small-molecule microarray, 635/667 nm fluorescence, primary screen (AID 1148); conditions: higher = more signal;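 note: score merges 667nm spot fluorescence with signal-to-noise for antibody binding to printed compounds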
Torsin-1A (Homo sapiens) [7] = molecular target: Torsin-1A (Homo sapiens) (UniProt O14656); experiment: TOR1A wild-type binding on microarray – cell lysate, small-molecule microarray, lysate, 635/667 nm, primary screen (AID 1149); conditions: COS7 hTOR1A-WT lysate, 635 nm fluorescence, higher = more signal
Torsin-1A (Homo sapiens) [8] = molecular target: Torsin-1A (Homo sapiens) (UniProt O14656); experiment: torsin A mutant lysate binding on microarrays – cell lysate, small-molecule microarray, COS7 lysate, 635/667 nm fluorescence, primary screen (AID 1150); conditions: COS7 hTOR1A mutant lysate, 635 nm fluorescence, higher = more signal;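 note: score pools 667 nm emission and signal to noise measuring lysate protein binding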
[9] = system: Sonic hedgehog protein (Shh); experiment: Sonic hedgehog microarray binding compounds – biochemical, small-molecule microarray, 635/667 nm fluorescence, primary screen (AID 1151); conditions: 635 nm fluorescence, higher = more signal;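 note: Shh protein binding to compounds spotted on small-molecule microarray slides; score combines spot fluorescence intensity with signal-to-noise across triplicate slides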
[10] = optical density shifts of acrAB sulA E. coli – strain DRC41, OD650, 48 h, E. coli filamentation inducer project, primary screen (AID 1152); conditions: higher = more signal, called active from +8 up or from −8 down;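 note: E. coli MC1000 strain DRC41 lacking acrAB efflux pump and sulA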
[11] = probe aLefty1 binding on compound microarray – biochemical, small-molecule microarray, 635/667 nm fluorescence, primary screen (AID 1153); conditions: higher = more signal;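 note: score merges spot fluorescence with signal-to-noise ratio from the scanned slide images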
[12] = plasmodial surface anion channel blockers, osmotic lysis – cell-based, P. falciparum Indochina, OD700, 1 h, primary screen (AID 1154); conditions: P. falciparum Indochina infected RBC osmotic lysis, higher = more signal, called active from +8 up or from −8 down
[13] = plasmodial surface anion channel blockers, osmotic lysis – cell-based, P. falciparum Indochina, OD700, 2 h, primary screen (AID 1155);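 note: lysis reports solute entry through the parasite surface anion channel PSAC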; conditions: P. falciparum Indochina infected erythrocytes, higher = more signal, called active from +8 up or from −8 down
[14] = changes in parasitized red cell lysis, either direction – P. falciparum Indochina, OD700, 3 h, PSAC antagonist project, primary screen (AID 1156); conditions: P. falciparum-infected erythrocytes, osmotic lysis, higher = more signal, called active from +8 up or from −8 down
[15] = plasmodial surface anion channel blockers, osmotic lysis – cell-based, P. falciparum Indochina, OD700, 18 h, primary screen (AID 1157); conditions: P. falciparum Indochina infected erythrocytes, osmotic lysis OD700, 18 h; higher = more signal, called active from +8 up or from −8 down
[16] = S6 kinase pathway phospho-S6 level changes – cell-based, A549, cytoblot, luminescence, serum-stimulated, primary screen (AID 1158); conditions: 5 h, higher = more signal;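 note: serum-stimulated A549 lung adenocarcinoma cells; signal is phosphorylated S6 detected by cytoblot immunostaining with HRP secondary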
[17] = molecular target: NADPH oxidase 2 (Homo sapiens) (UniProt P04839); experiment: compounds shifting NOX2 Amplex Red fluorescence – cell-based, HEK293-NOX2, PMA-stimulated, NOX inhibitor project, primary screen (AID 1159); conditions: 45 min, higher = more signal, called active from +8 up or from −8 down; note: test concentration not given here
[18] = molecular target: NADPH oxidase 4 (Homo sapiens) (UniProt Q9NPH5); experiment: compounds shifting NOX4 Amplex Red fluorescence – cell-based, HEK293-NOX4, tetracycline-induced, NOX inhibitor project, primary screen (AID 1160); conditions: HEK293-NOX4, Amplex Red H2O2 fluorescence, 45 min; higher = more signal, called active from +8 up or from −8 down
[19] = molecular target: NADPH oxidase 5 (Homo sapiens) (UniProt Q96PH1); experiment: compounds shifting NOX5 Amplex Red fluorescence – cell-based, HEK293-NOX5, NOX inhibitor project, primary screen (AID 1161); conditions: HEK293-NOX5, ionomycin, 45 min, higher = more signal
NADPH oxidase 5 (Homo sapiens), sequence (Q96PH1 whole entry, looked up): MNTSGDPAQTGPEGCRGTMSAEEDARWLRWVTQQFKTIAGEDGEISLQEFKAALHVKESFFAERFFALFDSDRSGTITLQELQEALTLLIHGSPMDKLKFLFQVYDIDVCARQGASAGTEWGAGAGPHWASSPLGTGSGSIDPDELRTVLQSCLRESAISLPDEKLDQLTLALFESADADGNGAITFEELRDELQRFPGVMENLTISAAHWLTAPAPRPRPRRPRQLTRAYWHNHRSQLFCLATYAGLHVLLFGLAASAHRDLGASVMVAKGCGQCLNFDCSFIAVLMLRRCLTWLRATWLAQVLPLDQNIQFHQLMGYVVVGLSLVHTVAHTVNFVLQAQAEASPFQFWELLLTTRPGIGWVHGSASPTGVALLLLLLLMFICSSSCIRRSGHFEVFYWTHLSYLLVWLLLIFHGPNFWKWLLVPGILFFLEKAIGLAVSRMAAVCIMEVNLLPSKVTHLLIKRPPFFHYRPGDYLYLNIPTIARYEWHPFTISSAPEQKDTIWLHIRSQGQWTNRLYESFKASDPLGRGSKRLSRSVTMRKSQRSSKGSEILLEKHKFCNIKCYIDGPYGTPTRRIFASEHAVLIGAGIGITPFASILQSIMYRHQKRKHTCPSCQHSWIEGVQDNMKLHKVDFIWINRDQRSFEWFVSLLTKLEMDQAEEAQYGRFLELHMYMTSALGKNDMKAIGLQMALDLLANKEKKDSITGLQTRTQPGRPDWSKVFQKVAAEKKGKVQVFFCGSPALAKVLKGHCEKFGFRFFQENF

NADPH oxidase 2 (Homo sapiens), sequence (P04839 whole entry, looked up): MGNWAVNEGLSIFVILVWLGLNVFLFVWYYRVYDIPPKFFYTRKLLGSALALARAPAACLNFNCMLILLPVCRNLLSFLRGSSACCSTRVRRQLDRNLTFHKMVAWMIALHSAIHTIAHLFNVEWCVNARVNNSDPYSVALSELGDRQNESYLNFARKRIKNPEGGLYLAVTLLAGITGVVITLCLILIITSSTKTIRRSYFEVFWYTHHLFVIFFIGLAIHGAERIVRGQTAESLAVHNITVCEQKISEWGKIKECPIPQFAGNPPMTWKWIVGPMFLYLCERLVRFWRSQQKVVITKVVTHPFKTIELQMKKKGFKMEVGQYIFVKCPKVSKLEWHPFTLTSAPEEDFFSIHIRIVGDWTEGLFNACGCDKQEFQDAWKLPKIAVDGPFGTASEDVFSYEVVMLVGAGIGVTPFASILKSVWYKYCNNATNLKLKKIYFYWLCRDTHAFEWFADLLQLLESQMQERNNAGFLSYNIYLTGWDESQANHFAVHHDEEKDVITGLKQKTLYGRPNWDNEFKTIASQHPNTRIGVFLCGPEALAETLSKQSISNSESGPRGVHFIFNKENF
NADPH oxidase 4 (Homo sapiens), sequence (Q9NPH5 whole entry, looked up): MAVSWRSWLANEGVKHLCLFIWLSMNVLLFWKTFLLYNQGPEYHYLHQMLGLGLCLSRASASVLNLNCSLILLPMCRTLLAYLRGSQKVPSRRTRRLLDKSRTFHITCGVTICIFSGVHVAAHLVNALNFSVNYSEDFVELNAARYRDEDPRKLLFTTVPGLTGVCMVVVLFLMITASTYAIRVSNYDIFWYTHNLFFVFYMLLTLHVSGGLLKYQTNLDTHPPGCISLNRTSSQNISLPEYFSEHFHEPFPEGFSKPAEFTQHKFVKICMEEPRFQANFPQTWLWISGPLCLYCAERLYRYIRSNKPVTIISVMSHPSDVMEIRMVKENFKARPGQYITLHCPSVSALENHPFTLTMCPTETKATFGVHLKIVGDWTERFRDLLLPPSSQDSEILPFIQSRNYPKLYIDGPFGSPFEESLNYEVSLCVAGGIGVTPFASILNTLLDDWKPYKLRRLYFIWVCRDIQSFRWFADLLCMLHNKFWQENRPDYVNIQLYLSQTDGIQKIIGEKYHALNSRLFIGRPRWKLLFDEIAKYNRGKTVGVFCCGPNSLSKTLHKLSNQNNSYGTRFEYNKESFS
Torsin-1A (Homo sapiens), sequence (O14656 whole entry, looked up): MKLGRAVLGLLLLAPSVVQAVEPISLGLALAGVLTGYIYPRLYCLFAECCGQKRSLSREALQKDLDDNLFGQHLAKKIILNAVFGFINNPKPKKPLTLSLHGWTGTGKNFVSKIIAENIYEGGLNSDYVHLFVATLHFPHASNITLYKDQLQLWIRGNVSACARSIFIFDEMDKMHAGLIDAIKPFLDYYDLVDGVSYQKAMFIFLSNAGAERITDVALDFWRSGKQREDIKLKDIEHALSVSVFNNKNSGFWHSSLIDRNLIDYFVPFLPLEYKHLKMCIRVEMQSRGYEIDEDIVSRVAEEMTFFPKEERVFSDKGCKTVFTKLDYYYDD
Streptavidin (Streptomyces avidinii), sequence (P22629 whole entry, looked up): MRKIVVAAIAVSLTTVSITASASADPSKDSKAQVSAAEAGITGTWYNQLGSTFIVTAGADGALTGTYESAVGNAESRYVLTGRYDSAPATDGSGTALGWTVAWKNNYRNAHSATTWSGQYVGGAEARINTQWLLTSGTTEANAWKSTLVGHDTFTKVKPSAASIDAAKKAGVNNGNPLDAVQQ

Row | SMILES | composite z-score [1] | z-score [2] | z-score [3] | z-score [4] | composite z-score [5] | composite z-score [6] | composite z-score (Torsin-1A (Homo sapiens) [7]) | composite z-score (Torsin-1A (Homo sapiens) [8]) | composite z-score [9] | z-score [10] | composite z-score [11] | z-score [12] | z-score [13] | z-score [14] | z-score [15] | z-score [16] | z-score [17] | z-score [18] | z-score [19]
1 | CO[C@@H]1COC(=O)[C@H](COCc2ccccc2)NC(=O)CC=C[C@@H](C)[C@H](OC)COC(=O)[C@H](COCc2ccccc2)NC(=O)CC=C[C@H]1C | 0.0648 | -0.853 (inactive) | 0.336 (inactive) | -0.401 (inactive) | -0.405 | -0.2 | 0.692 | 0.209 | 0.839 | -0.207 (inactive) | 0.113 | -0.279 (inactive) | -0.562 (inactive) | -0.646 (inactive) | -1.73 (inactive) | 0.37 | 1.15 (inactive) | 0.931 (inactive) | 0.314
2 | CO[C@H]1COC(=O)CC=C[C@H](C)COC(=O)[C@@H](OCc2ccccc2)C=C[C@@H]1C | -0.192 | -4.32 (inactive) | 0.252 (inactive) | -1.2 (inactive) | 0.846 | -0.29 | 2.67 | 2.29 | 2.06 | -0.168 (inactive) | -0.338 | 0.733 (inactive) | -1.13 (inactive) | -0.858 (inactive) | -2.2 (inactive) | 1.27 | 0.837 (inactive) | -0.234 (inactive) | 0.164
3 | C=CCc1cccc([C@H]2N[C@H](C(=O)O)CC[C@@H]2C)c1 | 0.023 | 0.0815 (inactive) | 1.46 (inactive) | -0.675 (inactive) | -0.0599 | -0.101 | 0.352 | 0.122 | 1.54 | 0.574 (inactive) | -0.237 | 0.734 (inactive) | 1.15 (inactive) | 0.794 (inactive) | 0.443 (inactive) | -0.167 | 0.183 (inactive) | 0.773 (inactive) | 0.0482
4 | CO[C@H]1COC(=O)[C@H](C)COC(=O)[C@H](Cc2ccccc2)NC(=O)CC=C[C@H]1C | 0.265 | -0.441 (inactive) | 0.707 (inactive) | -0.872 (inactive) | -0.0705 | 0.286 | 0.715 | -0.121 | 1.61 | 0.261 (inactive) | 0.351 | 0.341 (inactive) | -1.39 (inactive) | 0.743 (inactive) | -1.83 (inactive) | 0.376 | -0.823 (inactive) | 0.901 (inactive) | -0.0208
5 | COc1ccc(CCNC(=O)[C@@]2(c3ccc([N+](=O)[O-])cc3)CC(=O)N(C(C)C)[C@@H]2c2ccc(CO)cc2)cc1 | -0.326 | -3.13 (inactive) | 0.0909 (inactive) | -1.25 (inactive) | -0.698 | -0.255 | -1.09 | -0.87 | -0.775 | 1.6 (inactive) | -0.0353 | 4.07 (inactive) | 0.208 (inactive) | 1.44 (inactive) | 0.621 (inactive) | 0.54 | 0.891 (inactive) | 0.433 (inactive) | 0.24
6 | COc1ccc([Si](C)(C)[C@H]2[C@H](CCO)O[C@@]3(C(=O)N(Cc4ccccc4)c4ccc(N5C(=O)c6cccc7cccc5c67)cc43)[C@@H]2C)cc1 | -0.234 | -5.81 (inactive) | 4.04 (inactive) | -1.36 (inactive) | -0.3 | -0.0791 | -0.144 | 0.0743 | 0.145 | 1.85 (inactive) | -0.105 | 3.41 (inactive) | 2.34 (inactive) | 1.36 (inactive) | 1.65 (inactive) | 0.314 | -1.35 (inactive) | 0.163 (inactive) | 0.513
7 | CCCCO[C@H]1C[C@H]2C(Br)=C[C@@]1(CO)C(=O)[C@]21CO1 | -0.112 | -0.483 (inactive) | 0.577 (inactive) | -0.67 (inactive) | -0.0819 | 0.0714 | 0.0005 | 0.281 | 0.536 | 2.71 (inactive) | -0.198 | -0.789 (inactive) | -1 (inactive) | -0.269 (inactive) | -2.44 (inactive) | 1.69 | -0.446 (inactive) | 0.493 (inactive) | 0.178
8 | CO[C@]12C=C(Br)[C@@H](C[C@@H]1c1ccccc1)[C@@]1(CO1)C2=O | -0.002 | -1.7 (inactive) | -0.323 (inactive) | 2 (inactive) | 0.4 | -0.0221 | 0.271 | 0.309 | 0.522 | 2.36 (inactive) | 0.166 | -0.0452 (inactive) | -0.698 (inactive) | 0.422 (inactive) | -1.7 (inactive) | 0.716 | 0.575 (inactive) | 0.625 (inactive) | 0.339
9 | C[N+](C)(C)CCCCNC(=O)[C@@H]1C[C@@H]2C(=O)N3CCC[C@H]3C(=O)N2[C@@H]1c1cccc(OCCO)c1 | 0.256 | -3.3 (inactive) | -0.671 (inactive) | -1.62 (inactive) | -0.315 | -0.128 | 0.725 | 1.03 | 1.84 | 1.25 (inactive) | 0.14 | 2.9 (inactive) | -0.732 (inactive) | -2.56 (inactive) | -2.13 (inactive) | 0.326 | -1.42 (inactive) | -0.183 (inactive) | -0.87
